Test results from PubChem BioAssay (NCATS).
Results filed as inconclusive are left out. Calls of active or inactive are those of the source. Calls come from the whole dose curve; as a rule, active = well fitted inhibition curve with a large enough effect; inconclusive = small, poorly fitted or top-dose-only effect; inactive = flat fitted curve, though single readings scatter.

Each compound was assayed against Tyrosyl-DNA phosphodiesterase 1 (Homo sapiens) (UniProt Q9NUW8) (assay: Confirmation Assay for Inhibitors of Tyrosyl-DNA Phosphodiesterase (TDP1) (AID 489007; note: nearly all actives have a fitted effect of over 40% in size)). Details: recombinant human TDP1 enzymatic activity, dose-response.
Chain of Tyrosyl-DNA phosphodiesterase 1 (Homo sapiens) (Q9NUW8 whole entry, looked up): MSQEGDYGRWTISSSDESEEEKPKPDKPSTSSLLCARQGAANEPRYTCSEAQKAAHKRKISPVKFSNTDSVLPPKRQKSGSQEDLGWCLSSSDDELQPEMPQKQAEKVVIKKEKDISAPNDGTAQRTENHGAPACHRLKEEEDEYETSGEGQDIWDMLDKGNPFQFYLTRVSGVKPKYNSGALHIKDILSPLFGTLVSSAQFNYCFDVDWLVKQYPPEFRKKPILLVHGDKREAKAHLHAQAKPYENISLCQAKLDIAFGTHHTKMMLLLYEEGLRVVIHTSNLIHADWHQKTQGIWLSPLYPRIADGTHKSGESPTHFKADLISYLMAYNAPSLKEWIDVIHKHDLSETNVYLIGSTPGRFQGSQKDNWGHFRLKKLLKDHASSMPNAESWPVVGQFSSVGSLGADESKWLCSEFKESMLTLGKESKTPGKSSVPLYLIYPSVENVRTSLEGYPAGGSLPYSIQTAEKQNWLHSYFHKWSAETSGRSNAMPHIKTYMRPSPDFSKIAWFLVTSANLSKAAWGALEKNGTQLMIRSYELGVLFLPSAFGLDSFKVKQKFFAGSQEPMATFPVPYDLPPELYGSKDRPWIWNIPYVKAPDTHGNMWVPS
Text: Human tyrosyl-DNA phosphodiesterase I (Tdp1) is a rational anticancer target because this enzyme is involved in the repair of DNA lesions created by the trapping of human DNA topoisomerase I (Top1) following treatment by anticancer agents such as camptothecins. Recombinant Tdp1 was expressed and purified from E. coli in the laboratory (Anthony et al, Nucleic Acids Research, 2007, Vol. 35, 4474-4484). A Tdp1 DNA substrate bearing a 5' biotin and a 3' phospho-tyrosine was obtained by custom synthesis. This oligonucleotidic DNA substrate was subsequently coupled to a fluorescein isothiocyanate (FITC) group via the free amino group present on the phospho-tyrosine. Tdp1 was screened against the NCGC small molecule library using the AlphaScreen (AS) detection method in which a streptavidin donor AS bead is bound at the 5' end and an anti-FITC AS acceptor bead is bound at the 3' end of the DNA oligonucleotidic substrate. In the presence of Tdp1, the enzyme cleaves the tyrosine-FITC group, leaving a 3' end phosphate on the DNA substrate. This cleavage reaction results in a loss of signal in AS.
This BioAssay is a confirmation of followup compounds from primary TDP1 screen (AID:485290)
NIH Molecular Libraries Probe Production Network [MLPCN]
NIH Chemical Genomics Center [NCGC]
Assay Provider: Yves Pommier and Christophe Marchand, National Cancer Institute
Assay Title: qHTS Assay for Inhibitors of Tyrosyl-DNA Phosphodiesterase (TDP1)
[1] 3 ul of buffer is dispensed in columns 3 & 4 as negative control (no enzyme and maximum signal),
[2] 3 ul of enzyme (1 nM final) is dispensed in columns 1,2, 5-48,
[3] 1 ul of substrate (15 nM final) is dispensed throughout the plate,
[4] 1 ul of AS donor/acceptor bead mix (10 ug/ml final) is dispensed throughout the plate
3 ul of Tdp1 enzyme is dispensed to 1536-well Kalypsys black solid bottom plates. Compounds and controls (23 nl) are transferred via Kalypsys Pin Tool. The plates are incubated for 15 min at room temperature, and then 1 ul of substrate is added to start the reaction. After 5 min incubation at room temperature, 1 ul of AS donor/acceptor bead mix is added and the plates are further incubated for 10 min at room temperature. The detection is then performed on a PerkinElmer Envision reader.
Potency is the fitted concentration of half-maximal effect.

Potency, active:
CCOC(=O)c1sc(NC(=O)C2CC=CCC2C(=O)O)nc1C (stereo not given) 39.8 µM
O=S(=O)(O)c1ccc2c(c1)-c1nc-2nc2[nH]c(nc3nc(nc4[nH]c(n1)c1ccc(S(=O)(=O)O)cc41)-c1ccc(S(=O)(=O)O)cc1-3)c1ccc(S(=O)(=O)O)cc21 0.0282 µM
Cc1ccc(NC(=O)CN2C(=O)S/C(=C\c3cccn3-c3cccc(C(=O)O)c3)C2=O)c(C)c1 15.8 µM
CC(=O)Nc1ccc2nc3c(=O)[nH]c(=O)[nH]c3nc2c1 4.47 µM
O=C(O)c1ccc(CSc2n[nH]c(-c3ccco3)n2)cc1 39.8 µM
Cc1nnc(NC(=O)CCSCCC(=O)Nc2nnc(C)s2)s1 15.8 µM
Cc1ccc(S(=O)(=O)N2CC=C(C(=O)NCc3ccc(F)cc3)CC2)cc1 28.2 µM
CCCCCc1nnc(NC(=O)Cc2cccs2)s1 25.1 µM
Nc1ccc(Nc2ccccc2)c(S(=O)(=O)O)c1 7.94 µM
Cc1nn(Cc2ccc(F)cc2)c(C)c1NC(=O)c1cc2ncc(Br)cn2n1 44.7 µM
O=c1cc(CCl)nc2sc3ccccc3n12 14.1 µM
O=C1CC(=O)N(Cc2ccco2)C(=S)N1 15.8 µM
CC1=NN(c2ccc(Cl)c(C(=O)O)c2)C(=O)/C1=C\c1ccc(-c2ccc(C(=O)O)cc2)o1 14.1 µM
O=C(O)c1cccc(-n2cccc2/C=C2\SC(=O)N(Cc3ccccc3F)C2=O)c1 11.2 µM
COc1ccc2cc(C(=O)Nc3ccccc3)sc(=O)c2c1OC 56.2 µM
COc1ccc(CCN2C(=O)C3C4CC(C5C(C(N)=O)=NOC45)C3C2=O)cc1OC (stereo not given) 112 µM
Cc1ccc2cc(C)c3nnc(SCC(=O)NCc4ccco4)n3c2c1 35.5 µM
COc1ccc(N2Cc3cccc(C(=O)O)c3C2=O)cc1 2.51 µM
CCc1oc(C(=O)O)cc1COC 31.6 µM
Cc1cc(N2C(=O)C3C4C=CC(C4)C3C2=O)ccc1NC(=O)c1cccs1 (stereo not given) 70.8 µM
COc1ccc2nc(N3CCCCC3)c(C#N)cc2c1 31.6 µM
Cc1c(C(=O)O)sc2nc3n(c(=O)c12)CCC3 6.31 µM
O=C1c2ccccc2-c2onc3ccc(NCc4ccco4)c1c23 7.08 µM
COc1ccc2cc3cc(C(=O)NCc4cccs4)oc3nc2c1 25.1 µM
N#CC(C#N)=Cc1cccn1-c1ccc(C(=O)O)cc1 3.98 µM
C=CCCN(Cc1ccccc1)S(=O)(=O)c1ccccc1Br 56.2 µM
CO/N=C(/C(=O)N[C@H]1C(=O)N2C(C(=O)O)=C(COC(C)=O)CSC12)c1csc(N)n1 (stereo not given in full) 8.91 µM
Cc1ccc2nc(-c3ccncc3)cc(C(=O)Nc3ccc(OC(F)F)cc3)c2c1 70.8 µM
CO/N=C(/C(=O)NC1C(=O)N2C(C(=O)O)=C(COC(N)=O)CSC12)c1ccco1 (stereo not given) 6.31 µM
O=C(O)c1ccc2ncsc2c1 39.8 µM
O=C(O)C1C2C=CC(CC2)C1C(=O)O (stereo not given) 7.94 µM
O=C(CSc1nc2ccccc2[nH]1)NC1CCCC1 14.1 µM
OC[C@@H]1[C@@H](c2ccc(Cl)cc2)C(c2cccc(Cl)c2)=NN1c1ccccc1 50.1 µM
NC(=O)COC(=O)c1ccc(S(=O)(=O)NCc2ccco2)cc1 126 µM
O=C(/C=C/c1c(Cl)nc2ccccn12)N1CCN(c2ccc(F)cc2)CC1 35.5 µM
OC[C@@H]1[C@@H](c2ccccc2)C(c2cccc(Cl)c2)=NN1c1ccccc1 10 µM
Cc1ccc(CNC(=O)c2ccc(-n3cccc3)cc2)cc1 12.6 µM
O=C(Nc1cc2c(oc1=O)CCCC2=O)c1ccc(Cl)cc1 31.6 µM
COc1ccc(S(=O)(=O)NCc2cccs2)cc1 112 µM
O=C1NN(c2ccccc2)C(=O)/C1=C/c1ccc(-c2ccc(Cl)c(C(=O)O)c2)o1 7.08 µM
